H9c2 TAG inh: inhibitors of triacylglycerol accumulation, primary screen, cell-based, uHTS, fluorescence, H9c2. inhibition, % at 12.5 µM. 0.66% of 230,000 active. H9c2 cells, Nile Red lipid (TAG) fluorescence; cells loaded with 200 µM oleic acid;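 active = pattern-corrected inhibition of lipid staining of at least 50% with the nuclear-stain viability signal not falling by more than 50%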
FAS-TE inh: FAS thioesterase domain inhibitors, primary screen, biochemical, fluorescence intensity, uHTS; recombinant FAS-TE, OMFH fluorogenic substrate, fluorescence endpoint; inhibition, % at 15 µM; 0.67% of 360,000 active;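 active = compounds whose normalised, plate-corrected inhibition of enzyme fluorescence in the single-dose primary screen is 50% or more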
aDG glyco act: activators of alpha-DG glycosylation, primary screen, uHTS, Pro5-aDG cells, AlphaScreen; 0.22% of 360,000 active; activation, % at 10 µM; alpha-DG glycosylation AlphaScreen (IIH6); 0% Pro5, 100% B10-LARGE cell signal;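 active = activation of at least 8% versus controls, or a plate z-score of at least 8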;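 also: Pro5 are CHO cells carrying HIG-tagged alpha-DG that lacks glycosylation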
H9c2 protect: cardioprotection against H2O2-induced cell death, primary screen, uHTS, H9c2 cells, ATPLite luminescence | protection from H2O2 cell death, % at 20 µM | AID 588492, 2011 | H9c2 cardiomyocytes, H2O2 injury protection, 2 h | 0.63% of 360,000 active;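 active = compounds giving at least 50% protection of heart cells from peroxide-induced death in the single-dose screen, raw or plate-pattern-corrected value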
Calpain2 inh: inhibitors of pig calpain II, primary screen, biochemical, fluorogenic peptide substrate, 1536-well | 0.37% of 220,000 active | inhibition, % at 16 µM | purified calpain II, 30 min;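 active = inhibition above about 50%, limit read from the data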
MIN6 prolif: inducers of MIN6 beta-cell proliferation, primary screen, ATP luminescence, uHTS; MIN6 cells proliferation, ATPlite luminescence, 48 h; cells starved in 0.2% serum; 100% = growth in 10% serum; proliferation, % at 10 µM; 0.29% of 330,000 active;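 active = compounds whose signal lies at least 3.5 SD above the mean of all wells on their plate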
Hits are given with their value; . = inactive; / = not tested or not shown. An excerpt weighted towards active compounds, which were near 2.3% of everything screened.

SMILES | H9c2 TAG inh | FAS-TE inh | aDG glyco act | H9c2 protect | Calpain2 inh | MIN6 prolif
O=C1c2ccccc2C(=O)N1/N=C/c1ccc(O)c(O)c1 | / | . | . | 62.3 | . | .
O=C(CNC(=O)C1COc2ccccc2O1)N/N=C/c1ccc(O)cc1O (centres undefined) | . | . | . | 63 | . | .
O=C(O)c1cccc(Cn2c(Cl)c(/C=N/NC(=O)c3cc4ccccc4cc3O)sc2=O)c1 | . | . | . | . | 59 | .
Cc1cc(C)c(NC(=O)Cn2cc3c(n2)CCCC3)c(C)c1 | . | . | . | . | 69 | .
Cc1ccc(C)c(S(=O)(=O)N2CCCC2CNC(=O)C(=O)NCCc2ccccc2)c1 (centres undefined) | . | . | . | . | / | .
COc1ccc(C(=O)c2sc(Nc3ccccc3)nc2C)cc1 | / | . | . | . | / | .
CC(=O)Nc1ccc(OC(=O)c2ccc(Cl)cc2)cc1 | / | . | . | . | . | .
COc1ccc([N+](=O)[O-])cc1NC(=O)C(C)OC(=O)Cn1[nH]c(=O)c2ccccc2c1=O (centres undefined) | . | . | . | 58 | / | .
COc1cc2c(cc1OC)/C(=C/C(=O)c1ccccc1)NCC2 | / | . | . | . | / | .
CC(=O)Nc1ccc(NC(=O)COC(=O)c2c(C)nn(-c3ccccc3)c2C)cc1 | / | . | . | . | . | .
CN(c1ccccc1)c1nc(N)c([N+](=O)[O-])c(Nc2ccccc2)n1 | / | . | . | . | / | .
CC(C)n1cc(CN2CCC(C(=O)Nc3cccc(-c4cccc(Cl)c4)c3)CC2)cn1 | . | . | 8.6 | . | / | .
CCC(=O)N1CCN(c2ccccc2NC(=O)COc2cc(C)ccc2C(C)C)CC1 | / | . | . | 55 | . | .
COc1ccc(OC)c(NC(=O)c2sc3ncnc(N4CCN(c5ccccn5)CC4)c3c2C)c1 | / | . | . | 86 | / | .
CCOc1ncccc1C(=O)Nc1cccc(-c2nc3cccnc3s2)c1 | . | . | . | 64 | . | .
CN1CCN(CCNC(=O)c2ccc3nc(-c4ccc(F)cc4)c(-c4ccc(F)cc4)nc3c2)CC1 | / | . | 8.0 | . | / | .
Cc1nc(Nc2nc3ccccc3o2)nc(C)c1C | . | . | . | . | . | .
Cc1oc2c(c1C(=O)Nc1cccc3ccccc13)CCCC2 | . | . | . | . | 58 | .
CC(OC(=O)Cc1c[nH]c2ccccc12)C(=O)NC1(C#N)CCCCC1 (centres undefined) | . | . | . | . | / | .
O=C(CSc1nc(=O)n(CCN2CCOCC2)c2c1CCC2)Nc1ccc(OC(F)(F)F)cc1 | . | . | . | . | / | .
CC1CN(Cc2c(O)ccc3c2oc(=O)c2ccccc23)CC(C)O1 (centres undefined) | . | . | . | . | 80 | .
C[C@@H]1CN([C@@H](C)CO)C(=O)c2cc(NC(=O)Nc3ccccc3)ccc2O[C@H]1CN(C)C(=O)Nc1cccc2ccccc12 | . | . | . | 89.9 | / | .
Cc1[nH]c2c(C)cccc2c1CCNC(=O)c1ccc2c(c1[N+](=O)[O-])C(=O)c1ccccc1C2=O | 52 | . | . | . | . | .
Cc1c(C#N)c(N)nc2c3c(sc12)NC(=O)CC3c1ccc(Cl)cc1 (centres undefined) | . | . | . | 50 | . | .
O=C(Nc1ccc(Nc2ccncc2)cc1)c1ccc(Nc2ccnc3ccc([N+](=O)[O-])cc23)cc1 | / | . | . | . | 51 | /
SMILES | H9c2 TAG inh | FAS-TE inh | aDG glyco act | H9c2 protect | Calpain2 inh | MIN6 prolif
CC(OC(=O)Cn1[nH]c(=O)c2ccccc2c1=O)C(=O)Nc1ccc(Cl)cn1 (centres undefined) | . | . | . | 52 | / | .
O=C(Nc1cccc(-c2cnc3ccccc3n2)c1)c1cccc(NC(=O)c2ccco2)c1 | . | . | . | 61 | . | .
CCOC(=O)[C@]12CCCC=C1N(CCC1=CCCCC1)C(=O)[C@H](CC(=O)NCCCN1CCCC1=O)C2 | / | / | . | / | / | /
CCCC1OC2CC3C4CCC5=CC(=O)C=CC5(C)C4C(O)CC3(C)C2(C(=O)O)O1 (centres undefined) | . | . | . | . | / | .
O=C(Nc1ccc(F)cc1)C(c1ccccc1)N1CCN(CC(=O)N2CCCC2)CC1 (centres undefined) | . | . | . | . | / | .
C=CCn1c(=NC(=O)c2ccc(S(=O)(=O)N3CCCc4ccccc43)cc2)sc2cc(S(N)(=O)=O)ccc21 | / | . | . | . | . | .
Cc1ccc(CN(C(=O)COc2ccc(C)c(C)c2)C2CCS(=O)(=O)C2)o1 (centres undefined) | / | . | . | . | / | .
COc1cc(Nc2ccccn2)cc(C(=O)Nc2cccc(C(F)(F)F)c2)c1 | . | . | . | . | . | .
Cc1ccc(NCc2ccc(O)c3ncccc23)cc1 | . | . | . | 82 | . | .
O=[N+]([O-])c1ccc(N2CCN(S(=O)(=O)c3ccccc3[N+](=O)[O-])CC2)cc1N1CCc2ccccc2C1 | / | . | . | . | . | 6.0
COc1cc(NC(=O)c2cc3ccccc3cc2OC)ccc1NC(=O)c1cccs1 | / | . | . | 63 | / | .
Cc1nc(Nc2ccccc2)sc1C(=O)c1ccccc1 | . | . | . | . | 51 | .
O=C(CN1CCCC1)Nc1ccc(-c2nc3cc(NC(=O)CN4CCCC4)ccc3o2)cc1 | 52 | . | . | . | . | .
Brc1ccc(-c2ccc(/C=N/Nc3nc(N4CCOCC4)nc(N4CCOCC4)n3)o2)cc1 | . | . | . | 95 | . | .
CCOC(=O)c1n[nH]c(=O)c2ccccc12 | / | . | . | . | . | .
CNC(=O)C[C@H]1C(=O)N(c2ccccc2)C[C@@H]1CSC | . | . | . | . | / | /
Cc1c(C2Nc3ccccc3C(=O)N2O)cnn1C (centres undefined) | . | . | . | 52 | . | .
COc1ccc(C2/C=C\CC(NC(=O)OCC3c4ccccc4-c4ccccc43)CC(=O)N2Cc2ccccc2F)cc1 (centres undefined) | . | . | . | . | / | /
O=C(Nc1cccc(Cl)c1)c1nc[nH]c1C(=O)NCCCCNC(=O)c1[nH]cnc1C(=O)Nc1cccc(Cl)c1 | 65 | . | . | 74 | / | .
O=C(Nc1cccc(C(F)(F)F)c1)c1csc(COCCO)n1 | . | . | . | . | / | /
O=C(Nc1nnc(-c2ccc3c(c2)CCCC3)o1)c1ccccc1 | . | . | . | 52 | . | .
Cc1ccc(C(=O)COC(=O)COc2ccc(C)c(C)c2)cc1 | / | . | . | . | / | .
COCc1nnc(NC(=O)c2cc(C(=O)OC)cc([N+](=O)[O-])c2)s1 | / | . | . | . | . | .

Screens as filed in PubChem BioAssay.
